Here are results for 85 molecules from PubChem BioAssay AID1851 (National Center for Advancing Translational Sciences (NCATS), 2009).

Among all 16,000 compounds or so, about 5,100 (32%) were called active. Not shown: some 25% with an inconclusive outcome. Calls come from the whole dose curve; as a rule, active = well fitted curve in the direction sought with a large enough effect; inconclusive = small, poorly fitted or top-dose-only effect, or effect the other way; inactive = no such curve, though single readings can be large or run the other way. Some of the results follow. Square brackets hold non-standard residues; d marks the D form. Peptide text beside a SMILES is read from it.
% is set by controls: 0 for no effect and ±100 for the full control effect.

Chain of Cytochrome P450 3A4 (Homo sapiens) (P08684 whole entry, looked up): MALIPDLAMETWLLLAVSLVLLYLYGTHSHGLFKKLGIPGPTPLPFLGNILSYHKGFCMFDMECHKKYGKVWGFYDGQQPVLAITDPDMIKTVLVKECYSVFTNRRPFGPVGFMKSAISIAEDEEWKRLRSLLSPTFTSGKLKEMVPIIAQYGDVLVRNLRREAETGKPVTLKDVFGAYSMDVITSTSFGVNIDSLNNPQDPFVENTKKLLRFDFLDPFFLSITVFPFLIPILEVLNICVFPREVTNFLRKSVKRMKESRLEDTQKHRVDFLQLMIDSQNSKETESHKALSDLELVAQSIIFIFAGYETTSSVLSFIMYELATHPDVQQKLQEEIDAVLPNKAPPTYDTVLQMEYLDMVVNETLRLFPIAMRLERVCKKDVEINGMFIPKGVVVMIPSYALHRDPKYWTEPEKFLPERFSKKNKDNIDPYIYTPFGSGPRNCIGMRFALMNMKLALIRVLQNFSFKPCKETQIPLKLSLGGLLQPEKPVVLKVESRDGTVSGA

The experiment concerns the target Cytochrome P450 3A4 (Homo sapiens) (UniProt P08684). As to the kind of experiment: Cytochrome panel assay with activity outcomes. Conditions: recombinant CYP, pro-luciferin dealkylation, luminescence, p450-cyp3a4; series mostly up to 57.1 µM.
The AC50 is the midpoint of the concentration-response curve, whichever way the signal moves. As for `CCCC(=O)Nc1cccc(Oc2nc(C)cc(C)c2C#N)c1`, the AC50 is 14.1 µM (active).
As for `CN(c1ccccc1)c1nc(-n2ccnc2)nc(-n2ccnc2)n1`, the AC50 is 0.891 µM (active).
On the same count and under the same terms, for `O=C(CCn1nc(-c2ccc(Cl)cc2)c2ccccc2c1=O)NCCN1CCOCC1` the value was 7.08 µM (active); for `Cc1cc(NC(=O)C2=C(O)c3ccccc3S(=O)(=O)N2C)no1`, “inactive”.
Regarding `O=C(c1cc(C(F)(F)F)cc(C(F)(F)F)c1)N1CCC2(CCCN(Cc3nccs3)C2)CC1`, the concentration at half-maximal activity (AC50) is 20 µM (active).
Still for that read-out and setting: for `COc1ccc2[nH]cc(CCNc3ccnc(-c4c(C)noc4C)n3)c2c1` the value was 2.51 µM (active).
Turning to `CC1(C)OC[C@@H]2O[C@H](n3cnc4c(N)nc(Cl)nc43)[C@@H](OS(C)(=O)=O)[C@@H]2O1`, the activity, negative = inhibition was -4.98% [at 11.4 µM] (inactive).
`CC(C)CC(C(=O)NCC1CCCO1)N(C(=O)Cn1nnc(-c2ccc(F)cc2)n1)c1cccc(C(F)(F)F)c1` (stereo not given): the AC50 is 10 µM (active).
Regarding `NCCOB(c1ccccc1)c1ccccc1`, the AC50 was 12.6 µM (active).
Regarding `O=C(N/N=C/c1cccc(C(F)(F)F)c1)C1CCN(c2ncc(C(F)(F)F)cc2Cl)CC1`, the AC50 entry was “inactive”.
`Cc1cccc(-n2nc([N+](=O)[O-])c(=NCc3cccnc3)n2O)c1`: the AC50 was 15.8 µM (active).
`O=C(O)CNC(=O)c1ccccc1O`: the activity, negative = inhibition is -5.63% [at 11.4 µM] (inactive).
Take `Cc1c(S(=O)(=O)O)ccc(N=Nc2c(O)c(C(=O)O)cc3ccccc23)c1Cl`: the activity, negative = inhibition was 1.31% [at 11.4 µM] (inactive).
Take `CN(C)Cc1ccc(C(C)(C)C)cc1-c1cc(C(C)(C)C)ccc1CN(C)C`: the activity, negative = inhibition is 0.94% [at 11.4 µM] (inactive).
As for `COc1ccc(-n2cnc3sc(-c4ccccc4)cc3c2=O)cc1`, the activity, negative = inhibition is 13% [at 2.29 µM] (inactive).
Consider `NCC[C@H](N)C(=O)O`, for which the activity, negative = inhibition is -6.61% [at 11.4 µM] (inactive).
Take `CS(=O)(=O)N1CCN(c2ccc(C(=O)NC3C4CC5CC(C4)CC3C5)cc2[N+](=O)[O-])CC1` (stereo not given): the AC50 result is “inactive”.
On the same count and under the same terms, for `O=C(N/C(=C/c1ccco1)C(=O)N1CCCCCC1)c1cccs1` the value was 14.1 µM (active); for `Cc1ccc(Cn2cccc(NC(=O)NCc3ccccc3)c2=O)cc1`, “inactive”.
As to `COc1ccc(OC)c(NC(=O)c2c3c(nc4ccccc24)CCC3)c1`, the AC50 was 7.08 µM (active).
For the molecule `Nc1ccc(C(=O)NCC(=O)O)cc1`, the AC50 entry was “inactive”.
On the same count and under the same terms, for `CC[N+](CC)(CC)CC[C@](O)(c1ccccc1)C1CCCCC1` the value was “inactive”.
For the molecule `O=C(O)C[C@H](Cc1ccccc1Cl)C(=O)O`, the activity, negative = inhibition is -7.24% [at 11.4 µM] (inactive).
`COc1ccc(CC(=S)N2CCOCC2)cc1OC`: the activity, negative = inhibition was -2.8% [at 2.29 µM] (inactive).
Take `C[C@@H]1c2cccc(O)c2C(O)=C2C(=O)[C@@]3(O)C(O)=C(C(N)=O)C(=O)[C@@H](N(C)C)[C@@H]3[C@@H](O)[C@@H]21`: the AC50 result is “inactive”.
On the same count and under the same terms, for `COc1ccc(Nc2ncc3c(n2)CC(c2ccc(C)cc2)CC3=O)cc1` (stereo not given) the value was 8.91 µM (active).
With `CN1c2ccccc2Oc2c(c(=O)n(C)c(=O)n2C)C1c1cccc([N+](=O)[O-])c1` (stereo not given), the AC50 was 15.8 µM (active).
Same read-out and setting: for `Cc1cccn2c(/C=N/OCc3ccc(F)cc3)c(-c3ccc(Cl)cc3)nc12` the value was “inactive”.
Regarding `N#CN(CC(N)=O)c1nc(N2CCCCC2)nc(N2CCCCC2)n1`, the activity, negative = inhibition is -13.4% [at 11.4 µM] (inactive).
For the molecule `CCN(CC)c1ncnc2c1sc1nc(C)cc(C)c12`, the AC50 was 12.6 µM (active).
On to `CCOC(=O)c1sc2nc(CC(=O)OC)nc(NCc3ccc(F)cc3)c2c1C`, for which the AC50 is 4.47 µM (active).
Still for that read-out and setting: for `Cc1ccc(/C=C/c2ccc(=O)n(Cc3ccc(Cl)cc3Cl)n2)cc1` the value was “inactive”.
With `CC[N+](C)(CC)CCOC(=O)C1c2ccccc2Oc2ccccc21`, the AC50 result was “inactive”.
The same measure, in the same setting: for `COC(=O)c1cc(C#N)c(Oc2ccc(OC)cc2)nc1C` the value was 14.1 µM (active).
`Cn1c(SCc2nc3ccccc3n2CCO)nc2ccccc21`: the AC50 is 8.91 µM (active).
Consider `OCC1CCCN(Cc2ccc(-c3ccccc3)cc2)C1` (stereo not given), for which the AC50 entry is “inactive”.
Same read-out and setting: for `Cc1ccc(NC(=O)/C(=C\c2cccc([N+](=O)[O-])c2)NC(=O)c2cccs2)cc1` the value was 0.398 µM (active).
In the case of `CCCCOc1ccc(CC(=O)NO)cc1`, the activity, negative = inhibition was -17.9% [at 25.6 µM] (inactive).
As to `O[C@@H]1[C@@H](OCc2ccccc2)OC[C@H](O)[C@@H]1O`, the activity, negative = inhibition was -2.87% [at 11.4 µM] (inactive).
Consider `COc1ccc(NC(=O)C2(c3ccc(NC(=O)c4ccc(OC(C)=O)cc4)cc3)CCCC2)cc1`, for which the AC50 result is “inactive”.
As to `C[C@@H]1NCC[C@H](CC(=O)O)[C@H]1CC(=O)O`, the activity, negative = inhibition is 0.412% [at 11.4 µM] (inactive).
Take `CN(C)c1ncc2nc(-c3ccc(Cl)cc3)c(=O)n(C)c2n1`: the AC50 entry is “inactive”.
Turning to `C#CCCCO/N=C1/C[C@@H](O)[C@@H](O)[C@@H]2[C@@H]3C(=O)N([C@@H](C)c4ccccc4)C(=O)[C@H]3CC[C@H]12`, the AC50 was 3.98 µM (active).
As for `O=c1[nH]c(=S)c2[nH]c(=O)n(-c3ccccc3)c2[nH]1`, the activity, negative = inhibition is -9.23% [at 11.4 µM] (inactive).
Take `Cn1c(=O)c2[nH]c(CCCCc3nc4ccccc4[nH]3)nc2n(C)c1=O`: the activity, negative = inhibition is -19% [at 11.4 µM] (inactive).
The same measure, in the same setting: for `NC(=O)OC[C@H](O)COc1ccc(Cl)cc1` the value was -3.48% [at 25.6 µM] (inactive).
With `COc1cc(C=O)ccc1OCCOCCOc1ccccc1Cl`, the activity, negative = inhibition was -2.53% [at 2.29 µM] (inactive).
`c1ccc2c(c1)ncn2-c1ccc(-c2ccnc(-c3ccncc3)n2)cc1`: the AC50 is 0.501 µM (active).
Regarding `CC(NC(=O)CCSc1nc(-c2ccc3c(c2)OCO3)cc(C(F)(F)F)n1)c1ccccc1` (stereo not given), the AC50 is 0.0398 µM (active).
Same read-out and setting: for `CCCSc1nc(C)cc(C)c1S(=O)(=O)c1ccccc1C` the value was “inactive”.
On the same count and under the same terms, for `O=c1c(CCc2ccccc2)nc2cnc(Oc3cccc(Cl)c3)nc2n1C[C@H]1CCCO1` the value was 0.501 µM (active); for `NS(=O)(=O)c1cc2c(cc1Cl)N[C@@H](C(Cl)Cl)NS2(=O)=O`, “inactive”.
For `C/C(CC(=O)Nc1cc(C)ccn1)=N\NC(=O)COc1cccc(C)c1`, the activity, negative = inhibition is -15.1% [at 2.29 µM] (inactive).
On to `Cc1ccsc1/C=N/Nc1nc(Cl)c(Cl)cc1Cl`, for which the activity, negative = inhibition is -21% [at 2.29 µM] (inactive).
Regarding `COC(=O)C/C=C\[C@@H](C)[C@@H](/C=N\O[C@@H](C)c1cc(-c2c(C)cc(C)cc2C)no1)NS(=O)(=O)c1ccc(C)cc1`, the AC50 was 3.16 µM (active).
The same measure, in the same setting: for `CC(Sc1ccc2c(c1)OCCO2)C(=O)Nc1ncc(Cl)cc1Cl` (stereo not given) the value was 14.1 µM (active); for `Cc1cccc(NC(=O)c2ccc([N+](=O)[O-])o2)n1`, “inactive”; for `Cc1ccc(NC(=O)NNS(=O)(=O)c2ccc(Br)cc2)cc1`, “inactive”.
`CCOCCn1c(CN(Cc2ccccc2)Cc2ccccc2)nc2c1c(=O)[nH]c(=O)n2C`: the AC50 is 15.8 µM (active).
Same read-out and setting: for `Cc1ccc(NC(=O)CSCC(=O)Nc2ccc(N3CCOCC3)c(Cl)c2)cc1` the value was 3.55 µM (active); for `COc1cc(NC(=S)Nc2ccc(S(=O)(=O)N3CCOCC3)cc2)cc(OC)c1OC`, 15.8 µM (active); for `COc1ccc2[nH]cc(CCNc3ccnc(-c4ccc5c(c4)OCO5)n3)c2c1`, 2.51 µM (active).
For `CO/N=C\[C@@H](NS(=O)(=O)c1ccc(C)cc1)[C@H](C)/C=C\CC(=O)OC`, the activity, negative = inhibition is -67.3% [at 11.4 µM] (inactive).
As for `COCCN1CN=C(Nc2nc3ccccc3s2)NC1`, the AC50 entry is “inactive”.
On to `CC(=O)OC[C@@H]1O[C@H](CCO/N=C\[C@@H](C)[C@H](OCc2ccccc2)C(C)C)C=C[C@@H]1OC(C)=O`, for which the activity, negative = inhibition was -26.2% [at 11.4 µM] (inactive).
Consider `CC(=O)Nc1ccccc1C(=O)C(=O)O`, for which the AC50 entry is “inactive”.
Turning to `COc1ccc(O[C@H]2C=C[C@@H](c3ccccc3)O[C@H]2COC(=O)CC/C(C)=N/OCC[C@@H]2C=C[C@H](OC(C)=O)[C@H](COC(C)=O)O2)cc1`, the AC50 is 3.98 µM (active).
The same measure, in the same setting: for `CN(Cc1ccco1)c1ncncc1-c1ccccc1C(F)(F)F` the value was 1.26 µM (active).
`C(=Nc1cnc2ccccc2c1)c1ccc2ccccc2n1`: the activity, negative = inhibition was -12.4% [at 11.4 µM] (inactive).
Consider `O=c1[nH]c(=S)[nH]nc1Cc1ccccc1`, for which the AC50 entry is “inactive”.
Still for that read-out and setting: for `Cc1ccc(CNC(=O)CCNS(=O)(=O)c2ccc3c(c2)c(=O)n(C)c(=O)n3C)cc1` the value was 1.78 µM (active).
For the molecule `O=C(NC1(C(F)(F)F)C(=O)Nc2c1c(=O)[nH]c(=O)n2-c1ccc(F)cc1)c1cccnc1` (stereo not given), the AC50 result was “inactive”.
Same read-out and setting: for `CNC(=S)Nc1ccc(Nc2ccccc2)cc1` the value was “inactive”; for `N#Cc1ccc(-c2ccccc2)nc1SCC(=O)c1cccc(Cl)c1`, “inactive”.
On the same count and under the same terms, for `COc1ccc(Oc2ncc3nc(-c4cccs4)c(=O)n(-c4ccccc4)c3n2)cc1` the value was 2.51 µM (active); for `C/C(O)=C\c1nc2ccccc2oc1=O`, “inactive”; for `CCNc1ncc2ncc(=O)n(C3CC3)c2n1`, “inactive”.
Take `COc1ccc(C(C(=O)NC2CCCCC2)N(C(=O)c2sc(C)nc2C)c2ccc(OC)cc2)cc1` (stereo not given): the AC50 was 12.6 µM (active).
For the molecule `CN1CCN(C2CC(=O)N(Cc3ccc(N4CCCC4=O)cc3)C2=O)CC1` (stereo not given), the AC50 entry was “inactive”.
As to `O=C(NCC(=O)N(c1ccccc1)C(C(=O)NC1CCCC1)c1cccnc1)c1cccs1` (stereo not given), the AC50 is 2 µM (active).
For `COc1ccc(CC(=O)N2CCN(c3ccc(C4=NNC(=O)CC4C)cc3)CC2)cc1` (stereo not given), the activity, negative = inhibition was -9.27% [at 2.29 µM] (inactive).
As to `COc1ccc(S(=O)(=O)N(CCc2ccccc2)CC(=O)N2CCOCC2)cc1`, the AC50 was 7.08 µM (active).
As to `CCn1c(SCC(=O)Nc2ccc3c(c2)OCCO3)nc2c(c1=O)SC(C)C2` (stereo not given), the AC50 was 10 µM (active).
Regarding `N[C@@H](CSC(=O)c1ccccc1)C(=O)O`, the activity, negative = inhibition was -4.21% [at 11.4 µM] (inactive).
With `N[C@H](CO)C(=O)NCC(=O)O` (H-[dS]-Gly-OH), the activity, negative = inhibition was -1.48% [at 11.4 µM] (inactive).
